Source: PubChem (several laboratories)
TIM10 inh: growth inhibitors of isogenic TIM10 control yeast, primary screen, counter-screen for tim10-1 yeast inhibitor project, luminescence, uHTS; S. cerevisiae TIM10 strain growth, BacTiter-Glo luminescence, 24 h; inhibition, % at 10 µM; 1.4% of 330,000 active;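 active means inhibition of 40% or more at the single tested concentration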;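 further: wild-type TIM10 isogenic control strain grown at permissive 25 °C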
PfHsp90 set2: growth inhibition of PfHsp90-expressing yeast, primary screen, antimalarial PfHsp90 inhibitor project, S. cerevisiae, BacTiter-Glo luminescence, single point, set 2; BacTiter-Glo ATP, 48 h; yeast lacking PDR1 and PDR3 efflux regulators; inhibition, % at 9.4 µM; 0.32% of 310,000 active;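 active means every replicate shows inhibition above about 80%, whatever the replicate mean, limit read from the data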;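 further: 0% = DMSO neutral controls and 100% = 20 µM radicicol positive controls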
NALP1 inh: NALP1 inflammasome inhibitors in reconstituted yeast, colorimetric, S. cerevisiae, triplicate retest; 0.61% of 280,000 active; S. cerevisiae NALP1/ASC/caspase-1 growth, X-gal OD620, 72 h; inhibition, % at 10 µM; in the data active means inhibition mostly above about 24%, no sharp cut-off; inactive means mostly below about 32%
tim10-1 inh: growth inhibitors of tim10-1 mutant yeast, primary screen, luminescence, uHTS | S. cerevisiae tim10-1 ts strain growth, BacTiter-Glo, 24 h | AID 463190, 2010 | 2.2% of 330,000 active | inhibition, % at 20 µM;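 active means inhibition of at least 40%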;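 further: mutant grown at 25 °C; 0% = DMSO wells with yeast and 100% = wells holding no yeast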
tim23-1 inh: growth inhibitors of tim23-1 mutant yeast, primary screen, luminescence, uHTS; S. cerevisiae tim23-1 growth, BacTiter-Glo luminescence, 24 h; inhibition, % at 20 µM; 1.3% of 330,000 active; AID 463212, 2010;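 active means growth inhibition of the mutant yeast at or above 50%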;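 further: temperature-sensitive mutant grown at 25 °C; plate controls were DMSO-treated mutant yeast for no effect and medium wells lacking yeast for full effect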
NLRP3 yeast inh: NALP3 inflammasome inhibitors in reconstituted yeast, primary screen, luminescence, uHTS; inhibition, % at 10 µM; Yeast reconstituted NLRP3/ASC/caspase-1, beta-gal luminescence, 24 h; 0.39% of 330,000 active;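 active means inhibition of 50% or more; inactive means inhibition below 50%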;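 further: plate controls were induced DMSO wells for no effect and uninduced yeast grown without galactose for full effect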
tim23-1 conf: tim23-1 mutant yeast growth inhibitors, confirmation, luminescence, single concentration; shares compounds with tim23-1 inh; inhibition, % at 20 µM; 83% of 4,400 active; S. cerevisiae tim23-1 growth, BacTiter-Glo luminescence, 24 h;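 active means inhibition above about 39% in either of two replicate wells at 20 µM, limit read from the data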;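 further: temperature-sensitive tim23-1 mutant grown at 25 °C; 0% = DMSO wells with yeast and 100% = medium wells without yeast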
* marks the source's active call; other numbers are inactive results; x = no result given. An excerpt weighted towards active compounds, which were near 4.1% of everything screened.

SMILES	TIM10 inh	PfHsp90 set2	NALP1 inh	tim10-1 inh	tim23-1 inh	NLRP3 yeast inh	tim23-1 conf
Cn1cncc1C#Cc1ccc2cc(CCO)oc(=O)c2c1	5.2	7.8	x	8.8	11.4	8.3	x
O=C(O)C1CC=CCC1C(=O)NCc1ccc(Cl)c(Cl)c1 (stereo not given)	-13.9	0.7	x	1.3	16.0	0.1	x
CSc1cccc(CN2CCC(n3nccc3NC(=O)C3CC3)CC2)c1	-8.1	1.0	-4.5	-10.8	50.2*	6.2	15.1
CCn1c(SCC(=O)NC(=O)c2ccccc2OC)nc2ccccc21	6.9	-6.3	5.7	-0.2	11.5	26.8	x
CCOc1ccc(N(CC(=O)Nc2c(C)n(C)n(-c3ccccc3)c2=O)S(=O)(=O)c2ccc(F)cc2)cc1	-2.2	2.9	3.3	-3.3	-7.1	4.9	x
CCc1cc(=O)[nH]c(SCc2cccc3ccccc23)n1	4.7	19.3	27.8	18.3	47.6	8.1	x
O=C(/C=C/c1ccco1)N1CCN(c2ccccc2)CC1	9.1	9.0	30.8	13.8	-2.9	24.5	x
N#CCCN(Cc1ccccc1)S(=O)(=O)c1cccs1	6.3	-16.9	9.7	-12.2	-8.5	15.8	x
C#CCOCCOCCOCCNc1nc(N2CCN(C(=O)CCCCCCCCCCNC(=O)[C@H](CCCCN)n3cc(CCO)nn3)CC2)nc(N2CCN(C(=O)CCCCCCCCCCNC(=O)[C@H](CCCCN)n3cc(C[C@@H](C)CC)nn3)CC2)n1	12.6	x	x	27.9	57.1*	9.3	56.4*
O=C(Nc1ccccc1-c1ccccc1)NC1CC2CCCC(C1)N2Cc1ccc(F)cc1 (stereo not given)	0.4	-15.8	14.5	10.1	56.0*	18.0	17.4
O=C(Nc1ccn(Cc2ccc(Cl)cc2)n1)c1ccc2c(c1)OCO2	34.5	-12.5	8.3	8.1	58.9*	31.4	62.7*
CC(C)[C@H](NC(=O)N1CCn2c1nc1ccccc12)C(=O)N1CCCCC1	5.8	7.2	25.3	5.8	6.0	10.1	x
CCOc1cc(C)nc(N2CCC(C(=O)NC3CC3)CC2)n1	x	-19.2	x	x	x	x	x
COc1cc(/C=C/C(=O)OCC(=O)NCc2ccccc2OC)ccc1O	-10.1	3.1	x	-10.0	88.7*	14.4	16.6
CN(C)c1ccc(/C=N/NC(=O)CCCO)cc1	10.2	13.2	11.8	-7.9	7.9	13.1	x
CC1(C)Cc2c(cnn2-c2ccc(F)cc2)C(NC(=O)CN2CCCCC2=O)C1 (stereo not given)	-0.8	-2.9	3.5	4.3	-11.9	15.8	x
O=C(Nn1cnnc1)c1ccc(Cl)cc1[N+](=O)[O-]	5.2	1.0	21.8	8.1	14.1	8.3	x
CCOC(=O)/C(=C\c1cn(C)c2ccccc12)[N+](=O)[O-]	24.9	6.6	x	26.6	54.3*	2.9	57.6*
O=C(Cc1ccccc1)NNC(=O)Nc1cccc(Cl)c1	8.8	1.9	-1.7	-4.5	51.3*	-1.1	10.9
Cc1ccc(N2CC(C(=O)Nc3ccc(S(=O)(=O)NCC4CCCO4)cc3)CC2=O)cc1C (stereo not given)	-4.7	23.5	-48.4	-5.6	8.7	4.2	x
CCc1cc2cc(C)cc(C)c2nc1Cl	6.2	-4.5	-1.2	-2.9	7.2	1.7	x
S=C(Nc1ccc2nsnc2c1)N1CCCCCC1	18.7	-8.4	-3.8	25.9	54.8*	3.1	39.9*
CCCCn1c(C23CC4CC(CC(C4)C2)C3)n[nH]c1=S	35.7	1.5	-2.5	33.3	52.9*	47.7	49.8*
CCC(=O)Nc1cccc(C2=NN(c3ccccc3)C(c3ccc(OC)cc3)C2)c1 (stereo not given)	12.6	-42.0	14.5	7.8	51.4*	-5.2	30.5
c1ccc2[nH]c(CSc3nc4ccccc4o3)nc2c1	13.4	-17.1	26.0	-40.5	54.4*	32.4	54.9*
SMILES	TIM10 inh	PfHsp90 set2	NALP1 inh	tim10-1 inh	tim23-1 inh	NLRP3 yeast inh	tim23-1 conf
O=C(CCCl)Nc1nc2c(s1)CCc1ccccc1-2	35.6	-13.3	22.5	37.3	70.0*	36.9	74.1*
CC12CC3(C)CC(C)(C1)CC(C(=O)NC1=NCCS1)(C2)C3	33.5	8.9	x	39.8	52.3*	24.3	40.2*
O=C(O)c1ccc(NC2=C/C(=N/S(=O)(=O)c3ccccc3)c3ccccc3C2=O)cc1	14.2	-29.8	-12.4	38.3	39.5	-1.4	x
O=C(Nc1cccc(F)c1)c1cccnc1NCCc1ccccc1	20.2	-15.6	22.3	21.1	53.7*	3.5	54.0*
CCOC(=O)CSC1=C(C#N)C(c2ccc(C)s2)CC(=O)N1 (stereo not given)	22.2	17.9	1.3	-2.5	57.8*	22.9	46.1*
O=C(NNC(=O)c1ccc([N+](=O)[O-])o1)c1ccccc1	-3.3	13.9	28.8	-3.2	7.6	26.2	x
O=C(Cc1cccc2ccccc12)N1CCN(c2ncccn2)CC1	2.0	10.4	10.1	27.4	10.1	19.8	x
COC(=O)c1ccc(NC(=O)c2nc(S(=O)(=O)Cc3cccc(C)c3)ncc2Cl)cc1	1.0	109.0*	9.1	31.9	68.9*	16.1	51.4*
Cc1c(C(=O)n2cnc3ccccc32)cccc1[N+](=O)[O-]	6.7	4.1	-1.7	27.5	22.3	-10.6	x
CCOC(=O)Nc1ccc2c(c1)Nc1ccccc1S2	35.6	2.3	9.1	33.0	61.7*	1.0	51.7*
CCCc1[nH]nc2c1C(c1cccc(OC)c1)C(C#N)=C(N)O2 (stereo not given)	3.9	3.7	5.9	18.8	19.3	8.5	x
Cc1ccc(NC(=O)c2ccc3ccccc3n2)cc1S(=O)(=O)N1CCOCC1	8.8	-17.6	39.2	22.2	16.4	-43.4	x
O=C(Nc1cccc(S(=O)(=O)N2CCOCC2)c1)C1CCCN(C(=O)c2ccc(Cl)cc2)C1 (stereo not given)	8.7	3.8	x	6.2	12.1	6.1	x
CCC(=O)NC(c1cc(Cl)c2cccnc2c1O)C(C)C (stereo not given)	-17.5	-1.4	x	37.9	52.4*	17.9	52.5*
c1ccc(-c2cnnc(-c3ccccn3)n2)cc1	-34.7	9.7	x	-22.8	-4.8	13.8	x
